Screening data deposited in PubChem BioAssay by National Center for Advancing Translational Sciences (NCATS).
Sampled rows, rich in hits. Any-hit rate of the full collection: about 7.4%.
Luc counter: Counterscreen for Luciferase (Kinase-Glo TM) Inhibition; Kinase-Glo luciferase, ATP luminescence, 8 min; Potency, µM (doses to about 38.3 µM), for inactives: at the top dose activity change, negative = inhibition, most hits filed as inhibitors; 0.28% of 200,000 active; AID 1379, 2008; further: on the % scale 0 is the no-effect control and ±100 the full control effect; nearly all actives have a fitted effect of over 60% in size
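Compounds were added to a substrate mix at pH 7.2 (50 mM imidazole, 10 uM ATP, within the enzyme's linear range), followed by Kinase-Glo detection reagent; luminescence was measured after 8 minutes at ambient temperature.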
ELG1 genotox: qHTS screen for small molecules that induce genotoxicity in human embryonic kidney (HEK293T) cells expressing luciferase-tagged ELG1; HEK293T ELG1-luciferase reporter, luminescence, 16 h; Potency, µM (highest dose often 46 µM), for the others: at the top dose activity change, positive = activation, actives largely listed as activators; 1.3% of 330,000 active; AID 504466, 2011; further: % of control where 0% means no effect; nearly all actives have a fitted effect of over 60% in size
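ELG1-luciferase HEK293T cells, 2,000/well; compound pinned in; 16 hr, 37 °C, 5% CO2; ONE-Glo, 30 min RT; luminescence on CCD imager.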
FLuc counter: qHTS profiling assay for firefly luciferase inhibitor/activator using purifed enzyme and Km concentrations of substrates (counterscreen for miR-21 project); purified FLuc, Km substrates, luminescence inhibition; Potency, µM (series often up to 57.5 µM), without a hit: top-dose activity change, negative = inhibition, actives largely listed as inhibitors; 6.9% of 360,000 active;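 further: plate controls were vehicle for no effect and reference inhibitor for full effect; nearly all actives have a fitted effect of over 55% in size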
Target sequence (P08659 whole entry, looked up): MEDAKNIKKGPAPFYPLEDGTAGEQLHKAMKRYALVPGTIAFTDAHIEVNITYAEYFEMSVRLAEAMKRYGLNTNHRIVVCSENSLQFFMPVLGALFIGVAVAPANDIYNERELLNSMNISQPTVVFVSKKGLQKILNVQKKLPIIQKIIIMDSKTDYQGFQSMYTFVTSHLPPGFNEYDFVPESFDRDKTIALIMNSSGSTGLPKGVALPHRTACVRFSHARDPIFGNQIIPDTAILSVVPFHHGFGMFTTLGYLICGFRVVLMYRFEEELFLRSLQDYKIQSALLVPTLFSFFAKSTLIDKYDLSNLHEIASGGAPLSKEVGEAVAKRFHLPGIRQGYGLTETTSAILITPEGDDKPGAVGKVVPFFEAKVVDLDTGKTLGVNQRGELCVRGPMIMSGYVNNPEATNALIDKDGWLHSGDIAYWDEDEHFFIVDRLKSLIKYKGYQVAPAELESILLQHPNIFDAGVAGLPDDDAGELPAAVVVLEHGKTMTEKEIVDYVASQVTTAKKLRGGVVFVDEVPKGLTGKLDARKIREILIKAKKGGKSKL
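Biochemical qHTS of compounds, final roughly 60 µM downward over six points, against 10 nM purified firefly luciferase using Km concentrations of substrates (10 uM D-luciferin, 10 uM ATP) in Tris acetate pH 7.5 buffer; luminescence output.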
Rab9 promoter act: qHTS Assay for Rab9 Promoter Activators. Potency, µM (highest dose often 9.22 µM), without a hit: at the top dose activation, negative = inhibition, actives largely listed as activators. 2.8% of 320,000 active. Huh7 Rab9 promoter-luciferase reporter, luminescence, 24 h; further: % of control where 0% means no effect; nearly all actives have a fitted effect of over 60% in size
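Huh7 reporter line, Rab9 promoter upstream of luciferase. Compound exposure 24 h at 37 °C in reduced-serum medium with 10% FBS. Read-out: luminescence.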
SMN2 splice enh: qHTS Assay for Enhancers of SMN2 Splice Variant Expression. Potency, µM (top dose mostly 46.1 µM), for inactives: top-dose activity change, positive = activation, actives largely listed as activators. HEK293 SMN2-luciferase splicing reporter, luminescence, 30-36 h. 2.8% of 210,000 active; further: % of control where 0% means no effect; nearly all actives have a fitted effect of over 55% in size
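HEK293 cells carry an SMN2 minigene-luciferase reporter in which exon 7 inclusion puts luciferase in frame. Cells were seeded at 2000 cells/well, attached for 10-12 hours, then exposed to compounds for 30-36 hours at 37C before ONE-Glo luminescence.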
NPC1 promoter act: qHTS Assay for NPC1 Promoter Activators; Potency, µM (series often up to 9.22 µM), without a hit: top-dose activation, hits mostly activators; 2.4% of 320,000 active; Huh7 NPC1 promoter luciferase reporter, 24 h; AID 485313, 2010; further: % of control where 0% means no effect; nearly all actives have a fitted effect of over 60% in size
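Stable NPC1-promoter luciferase Huh7 line; cpd (DMSO) 24 h, 37 °C, 5% CO2; Amplite luciferase reagent 10 min RT; luminescence readout. qHTS format.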
Active calls of the source: *; ? = inconclusive; · = no result given; [ ] = dose if it differs, or a comment. The call rests on the fitted dose curve; in most records, active means well fitted curve in the direction sought with a large enough effect; inconclusive means small, poorly fitted or top-dose-only effect, or another doubt; inactive means no such curve, though single readings can be large; an effect the other way counts as inactive or inconclusive. Potency means the concentration at half of the fitted maximal effect.

SMILES | Luc counter | ELG1 genotox | FLuc counter | Rab9 promoter act | SMN2 splice enh | NPC1 promoter act
COc1ccc(-c2cnn(-c3ccccc3)c2N)cc1OC | 7% | 1% | 1% | -5% | -4% | 2%
O=C(Oc1ccc(F)cc1)c1ccc2c(=O)n3c(nc2c1)CCC3 | · | 0% | 12µM* | -2% | · | 1%
CCOC(=O)c1c(S(=O)(=O)N2CCCC(C(=O)Nc3ccc(OCC)cc3)C2)c(C)n(C)c1C (stereo not given) | · | · | -3% | · | · | ·
CCOc1ccc(NC(=O)c2cccs2)c([N+](=O)[O-])c1 | -1% | ? | ? | 1.6µM* | 7.1µM* | ?
COc1ccc(OC)c(/C=N/N(C)c2ccccc2)c1 | 0% | 5.8µM* | 11µM* | 3.5µM* | ? | ?
Oc1ccc(/C=N/Nc2ccc3ccccc3c2)c(O)c1 | -1% | 19% | 19µM* | 1% | 7% | 9%
Cc1cccc(NC(=O)c2ccc(N3CCCCC3)c([N+](=O)[O-])c2)n1 | -9% | ? | 4.8µM* | 2µM* | 6.3µM* | 2.8µM*
Cc1cc(C)c(C#N)c(SCc2nc3ccccc3[nH]2)n1 | -2% | 23µM* | ? | ? | 10µM* | 17%
COC(=O)[C@@H]1C[C@H]2CC[C@H](O)C[C@H]2N1Cc1c(F)cccc1Cl | -4% | · | · | · | 7% | ·
N[C@@H](CSS(=O)(=O)O)C(=O)O | 1% | · | · | · | 3% | ·
Cc1ccc(/C(N)=N/OC(=O)c2ccco2)cc1 | -9% | ? | 2.4µM* | 2.5µM* | 11µM* | 4µM*
Cc1ccc(C(=O)O/N=C(\N)c2ccccn2)c(C)c1 | · | -17% | 0.021µM* | ? | · | 0.032µM*
O=C(N/N=C1\CCc2ccccc21)c1ccncc1 | -5% | ? | 21µM* | ? | 20µM* | ?
CCS(=O)(=O)N1CC(=O)N(c2cc(Cl)ccc2C)C(C)(C(=O)NC2CCCCCC2)C1 (stereo not given) | · | · | 2% | · | · | ·
Clc1ccccc1OCc1nc(-c2ccncc2)no1 | 2% | ? | 11µM* | 2µM* | 13µM* | 2.8µM*
C[N+](C)(C)CCN(Cc1cccs1)c1ccccn1 | -7%[7.66 µM] | · | · | · | -13%[9.22 µM] | ·
Cc1ccc(OCC(=O)Nc2ccc3c(c2)OCO3)cc1C | 0% | 8% | 24µM* | 16% | · | 5%
CCC1=C2CC[C@H]3C(=O)NC(=O)[C@H]3[C@H]2[C@@]2(C)C(=NCC(=O)OC)OC(=O)N2C1=O | -3% | · | · | · | -12% | ·
CCOC(=O)/C(C#N)=C/Nc1ccsc1C(C)=O | · | 8% | ? | 1% | · | 0%
COc1ccccc1OC(C)C(=O)Nc1cccc(-c2nc3ccccc3s2)c1 (stereo not given) | · | · | 11µM* | · | · | ·
CCOc1ccc(N=Cc2ccc3ccccc3c2)cc1 | · | 0% | 0.76µM* | -2% | · | 12%
Cc1cccn2c(=O)cc(CSc3nnc(NC(=O)COc4ccccc4)s3)nc12 | · | · | ? | 0% | · | 5%
Cc1c(NC(=O)c2ccc3c(c2)OCO3)cccc1-c1nc2ccccc2o1 | 6% | -8% | 9.5µM* | 0% | -11% | -4%
O=C(Nc1ccc(OC(F)(F)F)cc1)c1cccc(-n2cnnn2)c1 | · | -1% | 0% | -7% | · | -2%
Cc1cc(Nc2sc(C(=O)c3ccc(F)cc3)c(N)c2C(=O)Nc2ccc(F)cc2)ccc1Cl | · | · | -1% | · | · | ·
SMILES | Luc counter | ELG1 genotox | FLuc counter | Rab9 promoter act | SMN2 splice enh | NPC1 promoter act
Cc1ccccc1CS(=O)(=O)Cc1ccc(C(=O)NCCc2ccc(Cl)cc2)o1 | · | · | -20% | · | · | ·
O=c1c[n+](CCCC[n+]2cc(=O)o[nH]2)[nH]o1 | -1%[7.66 µM] | · | · | · | -7%[9.22 µM] | ·
COC(=O)Cc1c(C)c2ccc(OCC(C)=O)c(C)c2oc1=O | 0% | 9.2µM* | ? | ? | 13µM* | ?
COc1ccc(-n2cc(CNCC3CCOCC3)c(-c3cccc(F)c3)n2)cc1 | -3% | -3% | ? | -5% | · | -5%
O=C1NCCN/C1=C\C(=O)c1ccc(F)cc1 | · | 18% | ? | ? | · | 29%
COc1cc(/C=N\Nc2nc3ccccc3[nH]2)cc(OC)c1OC | -20% | -2% | 11µM* | -6% | -24% | -3%
CCOc1ccc(NC(=O)Cc2csc(COc3cccc(C)c3)n2)cc1 | · | · | -8% | · | · | ·
CCOC(=O)c1sc(/N=C/c2ccc(O)cc2O)cc1C | -10% | 7% | 1.3µM* | 9% | -2% | 10%
Cc1ccc(N/N=C/c2ccncc2)cc1 | · | ? | 12µM* | 3.2µM* | · | ?
COc1cc2ccccc2cc1C(=O)Nc1cccc(-c2nc3cc(C)c(C)cc3o2)c1 | · | · | 1.2µM* | · | -2% | ·
Cc1c(C(=O)N2CCOCC2)oc2c1-c1nn(CC(=O)NCc3cccc(Cl)c3)cc1CC2 | · | · | -11% | · | · | ·
O=C(N/N=C1\CCc2ccccc21)c1ccccc1O | 10µM* | ? | 1.7µM* | 0.79µM* | 1.1µM* | 0.63µM*
O=C(/C=C/N1CCOCC1)c1cc2ccccc2o1 | -1% | ? | 9.5µM* | 4µM* | 11µM* | 3.5µM*
O=c1c2ccccc2cnn1CCOc1cccc(Br)c1 | · | ? | 9.5µM* | ? | · | 3.5µM*
Cc1cnc(C(=O)OCC(=O)c2ccc(C3CCCCC3)cc2)cn1 | · | 6% | ? | 0% | · | 1%
C#CCCCC(=S)Nc1ccccc1 | 6% | · | · | · | -5% | ·
O=C(Nc1ccc(Cl)c(Cl)c1)C1=Cc2ccccc2OC1 | 3% | ? | 11µM* | 2.5µM* | ? | ?
CC(C)(C)NC(=O)c1cccc(NC(=O)CSc2ccc(Cl)cc2)c1 | -1% | -4% | 11µM* | -6% | -18% | 1%
O=C(Nc1nc2c(s1)CCc1ccccc1-2)c1ccco1 | -2% | 11% | 17µM* | ? | 16µM* | ?
Cc1ccc(C(=O)Nc2nc(-c3cccnc3)cs2)o1 | -2% | 1% | 21µM* | 21% | 16% | 19%
COc1ccc(/C=N/Nc2ncnc3scc(-c4ccccc4)c23)cc1OC | 3% | -9% | ? | 7% | 2% | -2%
COc1ccc(N=N/C(=C\O)C(=O)c2ccco2)cc1 | -8% | -4% | 24µM* | 7% | 3% | 21%
O=C(CNc1ccccc1F)N/N=C/C1CC=CCC1 (stereo not given) | 2% | 2% | -11% | -3% | 1% | -2%
Cc1ccccc1Nc1c(-c2ccc(N3CCOCC3)cc2)nc2cnccn12 | · | ? | 1.5µM* | ? | · | ?
